One compound from PubChem BioAssay (NCATS) can be followed below.

Test [1] is described as follows: Confirmation and Secondary Assay for Modulators of Hemoglobin Beta Chain Splicing at IVS2 654 locus (AID 910).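 Further: HeLa cells stably carrying EGFP split by mutant beta-globin IVS2-654 intron; per-well total GFP intensity by laser scanning cytometry after 2-day treatment; % of control where 0% means no effect.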 In outline: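 Readout: per-well total peak green fluorescence (488 nm ex, 500–520 nm em) from objects 5–250 µm, reflecting correct splicing of an EGFP-654 reporter. Compounds were applied for 2 days at 37 °C to overnight-plated HeLa EGFP-654 cells; controls were DMSO and 500 nM IVS2-654 PNA.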

The nature of test [2]: Confirmation and Secondary Assay for Modulators of Hemoglobin Beta Chain Splicing at IVS2 705 locus (AID 930).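 Further: HeLa cells stably expressing the EGFP-705 splicing reporter; GFP fluorescence per well restored by corrected splicing of the IVS2-705 intron in EGFP; % of control where 0% means no effect.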 In outline:
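HeLa IVS2-705 EGFP reporter cells, 500/well, compound 2 d at 37C; correct splicing yields fluorescent EGFP. Control: 500 nM antisense PNA. Read-out: total peak GFP intensity.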

The nature of test [3]: qHTS Assay for Lipid Storage Modulators (AID 1519; calls by dose curve; on activity change, negative = inhibition: on the % scale 0 is the no-effect control and ±100 the full control effect). To be noted: Drosophila S3 cells, BODIPY lipid droplet/cell ratio, laser cytometry, cells loaded with oleic acid. In outline:
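Cells seeded at 5,000 per well were treated with compounds over a concentration series and loaded with oleic acid (400 uM, as added). Lipid droplet fluorescence (488 nm excitation, 500-530 nm channel) was read by laser-scanning cytometry and normalized to 20 uM Triacsin C.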
For orientation: Quantitative high-throughput screening tests each substance at several concentrations.

Test [4] concerns the target Ubiquitin carboxyl-terminal hydrolase 1 (Homo sapiens) (UniProt O94782). The test is described as follows: Inhibitors of USP1/UAF1: Pilot qHTS (AID 504865).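 Further: rhodamine fluorescence freed from ubiquitin-rhodamine substrate followed over time; top concentration of the series differs between compounds; on the % scale 0 is the no-effect control and ±100 the full control effect; nearly all actives have a fitted effect of over 35% in size.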 The method in brief: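 Kinetic fluorescence assay: 1nM USP1/UAF1, 15 min compound preincubation, then 150nM Ub-Rho; 480/540 nm.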
Test [5] concerns the target Luciferin 4-monooxygenase (Photinus pyralis) (UniProt P08659). The test is described as follows: Biochemical firefly luciferase enzyme assay for NPC (AID 624030).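 Further: purified P. pyralis luciferase at 10 nM with luciferin and ATP substrate; 0% = DMSO and -100% = full luciferase inhibition by PTC124 control; nearly all actives have a fitted effect of over 70% in size.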 In outline: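 Direct inhibition of firefly luciferase enzyme (10 nM final, 50 mM Tris Acetate) assessed by luminescence within 5 minutes. Percent activity scaled between DMSO and PTC124 positive control, with concentration-effect curves classified by fit quality and response.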

Test [6] in a line: P-glycoprotein substrates identified in KB-8-5-11 adenocarcinoma cell line, qHTS therapeutic library screen (AID 1346987). Further: on the % scale 0 is the no-effect control and ±100 the full control effect; nearly all actives have a fitted effect of over 65% in size. The method in brief: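 In this qHTS, P-gp-rich KB-8-5-11 cells received library compounds across a concentration range. Viability was quantified by luminescence after 72 h at 37 degree C.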
A short description of test [7]: Drug repurposing screens with cells derived from glioblastoma tumor samples (AID 1345199). Further: on the % scale 0 is the no-effect control and ±100 the full control effect; nearly all actives have a fitted effect of over 40% in size. To be noted: GBM patient neurospheres viability, ATP luminescence, 48 h; Potency: tumour line A; series mostly up to 45.9 µM. The method in brief: (§1)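 Primary testing used CD133+ neurospheres from four GBM patients, seven concentrations, 48 h exposure and ATP-based viability; confirmation added three slower-growing patient lines.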

In a further test the test system is astro. The test is described as above. To be noted: viability, ATP luminescence, 48 h; series mostly up to 45.9 µM. In outline:
as §1

Results filed as inconclusive are left out. Calls of active or inactive are those of the source. Unless noted, the call rests on the fitted dose curve; in most records, active means well fitted curve in the direction sought with a large enough effect; inconclusive means small, poorly fitted or top-dose-only effect, or another doubt; inactive means no such curve, though single readings can be large; an effect the other way counts as inactive or inconclusive.

Chain of Ubiquitin carboxyl-terminal hydrolase 1 (Homo sapiens) (O94782 whole entry, looked up): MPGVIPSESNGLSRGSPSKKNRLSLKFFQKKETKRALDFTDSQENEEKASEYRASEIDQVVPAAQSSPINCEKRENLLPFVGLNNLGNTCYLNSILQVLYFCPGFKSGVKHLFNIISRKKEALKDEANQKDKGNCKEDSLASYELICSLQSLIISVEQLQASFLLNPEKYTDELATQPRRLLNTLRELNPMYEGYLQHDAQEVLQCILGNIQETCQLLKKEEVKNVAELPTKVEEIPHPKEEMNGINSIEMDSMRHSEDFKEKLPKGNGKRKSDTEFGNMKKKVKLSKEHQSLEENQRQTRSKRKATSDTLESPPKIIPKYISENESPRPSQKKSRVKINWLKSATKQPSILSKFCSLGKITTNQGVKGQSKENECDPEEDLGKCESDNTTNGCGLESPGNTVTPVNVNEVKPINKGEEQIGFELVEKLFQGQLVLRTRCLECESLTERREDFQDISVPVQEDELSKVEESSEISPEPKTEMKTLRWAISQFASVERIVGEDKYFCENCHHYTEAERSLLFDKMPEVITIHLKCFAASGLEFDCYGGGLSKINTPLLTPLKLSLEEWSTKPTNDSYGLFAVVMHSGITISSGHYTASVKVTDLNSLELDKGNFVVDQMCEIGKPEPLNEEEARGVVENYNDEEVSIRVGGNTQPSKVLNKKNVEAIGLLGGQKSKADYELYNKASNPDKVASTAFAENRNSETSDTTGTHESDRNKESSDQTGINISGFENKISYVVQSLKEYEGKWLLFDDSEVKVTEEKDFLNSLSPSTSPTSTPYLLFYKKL
Chain of Luciferin 4-monooxygenase (Photinus pyralis) (P08659 whole entry, looked up): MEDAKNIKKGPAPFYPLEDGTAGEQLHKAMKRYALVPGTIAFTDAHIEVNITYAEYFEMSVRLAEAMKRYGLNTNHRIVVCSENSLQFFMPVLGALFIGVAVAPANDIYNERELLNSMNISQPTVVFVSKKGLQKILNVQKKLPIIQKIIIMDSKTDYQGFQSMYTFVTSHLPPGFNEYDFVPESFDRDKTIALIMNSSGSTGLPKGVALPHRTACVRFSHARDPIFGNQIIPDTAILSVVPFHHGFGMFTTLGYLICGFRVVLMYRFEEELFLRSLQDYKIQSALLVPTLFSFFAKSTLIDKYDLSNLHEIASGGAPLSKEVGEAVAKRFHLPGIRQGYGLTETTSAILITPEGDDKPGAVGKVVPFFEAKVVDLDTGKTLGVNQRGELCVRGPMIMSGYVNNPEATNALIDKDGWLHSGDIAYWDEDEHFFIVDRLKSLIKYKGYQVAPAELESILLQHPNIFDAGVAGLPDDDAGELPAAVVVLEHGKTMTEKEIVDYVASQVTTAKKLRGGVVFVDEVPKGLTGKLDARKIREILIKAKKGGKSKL

In the case of `CCN(CC)/[N+]([O-])=N/O`, the Potency result (in test [1]; in test [4]; in test [5]; in test [6]; in test [7]; with astro) was “inactive” in each case. Also, in test [2], the compound was classed as inactive. For the same compound, the activity change, negative = inhibition in test [3] (at 57.5 µM (top of the series)) was 8.09% (inactive). For the same compound, the max response is -15% in test [3] (measured here: cell count channel max response) and -4.74% in test [3] (measured here: lipid channel max response).
